The campaign covered roughly 52,000 compounds. About 4,300 (8.3%) were called active. Only a selection was taken, and actives are over-represented in it overall. Unmarked numbers belong to inactive results. No stated cut-off is given here; in the data, active means survival mostly below about 52% (no sharp cut-off); inactive means mostly above about 56%.

90 compounds from PubChem BioAssay AID463173 (ICCB-Longwood Screening Facility, Harvard Medical School, 2010) can be followed below.

The assay deals with DeltatarO mutant. The assay is described as follows: growth inhibition of S. aureus wild type versus tarO mutant, primary screen, teichoic acid synthesis inhibitors, RN4220, OD600 (AID 463173). The following applies: OD600, 18 h, hits give low values, screened at 18.75 µg/mL (by protocol).
`CCOC(=O)c1sc(=S)n(C)c1C`: the survival is 88%.

With `CSc1nn(Cc2ccc(F)cc2)c(N(C(C)=O)C(C)=O)c1S(=O)(=O)c1ccccc1`, the survival was 74%.

Consider `COc1ccc(CN2C(=O)N(c3ccc(F)cc3)C(=O)C2CC(=O)Nc2ccccc2)cc1` (stereo not given), for which the survival was 77%.

Turning to `Cc1ccc(N2C(=O)C3CN4CCCN4C3C2=O)cc1` (stereo not given), the survival is 78%.

`COc1cc(NC(=O)N2CCc3c(sc4c3CCCC4)C2c2ccccc2)cc(OC)c1OC` (stereo not given): the survival is 103%.

For `CCOc1ccc(S(=O)(=O)N(CC(=O)N2CCCCC2)c2ccccc2)cc1`, the survival was 60%.

Consider `O=C(NCCN1CCOCC1)c1ccncc1`, for which the survival was 96%.

`CCOc1ccc(CCNC(=O)C(CC)n2nc(C)c3c(C)n(-c4ccccc4)nc3c2=O)cc1` (stereo not given): the survival was 69%.

With `COc1ccccc1-c1nc2c(c(SCC(=O)Nc3ccccc3F)n1)Cc1c(CO)cnc(C)c1O2`, the survival is 88%.

As to `CC1CCN(C(=O)c2cc(-c3cccc(Cl)c3)on2)CC1`, the survival was -15% (active).

With `Cc1ccc(CNC(=O)C2CCN(c3nc4ccc(C)cc4[nH]3)CC2)cc1`, the survival is 126%.

With `CC1=C(C(=O)Nc2cccnc2)C(c2ccccc2Cl)n2nc(-c3ccccc3)nc2N1` (stereo not given), the survival was 74%.

For `CC1CCN(S(=O)(=O)c2ccc3c(ccn3CCC(=O)NCc3ccccc3F)c2)CC1`, the survival was -5% (active).

With `CCOC(=O)c1c(NC(=O)c2cc(-c3ccc(OC)c(OC)c3)on2)sc(C)c1C`, the survival was 42% (active).

Consider `Cc1ccc(Nc2c(-c3c[nH]c4ccccc34)nc3ccccn23)cc1`, for which the survival is 114%.

Turning to `CCOC(=O)c1sc2ccccc2c1S(=O)(=O)Nc1c(C)cccc1C`, the survival is 70%.

For `O=C(CSc1nc2ccccc2n1Cc1cccc(F)c1)N1CCN(c2ccc(F)cc2)CC1`, the survival was 64%.

`Cc1sc2c(c1C)c(=O)n(CCc1ccccc1)c(=O)n2Cc1ccc(C(C)(C)C)cc1`: the survival was 87%.

For the compound `CCCc1nn2c(=O)cc(COC(=O)c3ccc(NC(=O)COc4ccccc4)cc3)nc2s1`, the survival is 92%.

Turning to `COC(=O)c1ccc(NC(=O)c2cc3cc4ccc(OC)c(Cl)c4nc3s2)cc1`, the survival is 98%.

On to `Cc1ccc(N(CC(C)C)S(=O)(=O)c2nnc(NC(=O)c3ccco3)s2)cc1`, for which the survival was 44% (active).

As to `O=C(Nc1ccc(Cl)c(C(F)(F)F)c1)C(Cc1ccccc1)NS(=O)(=O)c1ccc(Br)s1` (stereo not given), the survival is 82%.

In the case of `CCCC(=O)Nc1ccc(-c2nc3ncccc3o2)cc1C`, the survival is 69%.

Regarding `CCCCOC(=O)CSc1nnc(-c2ccc(C)cc2)o1`, the survival is 12% (active).

As to `Cc1ccc(CSc2nc(-c3ccc(C(C)(C)C)cc3)nc3cc(=O)[nH]n23)cc1`, the survival was 89%.

Turning to `O=C(NCCc1cccs1)c1ccc(Cn2c(SCc3ccccc3)nc3cccnc32)cc1`, the survival was 99%.

`Cc1ccc(CN2CCCN(Cc3c(C)cc(C)cc3C)S2(=O)=O)cc1`: the survival is 91%.

Take `Cc1ccc2occ(CC(=O)Nc3ccc(S(=O)(=O)N4CCC(C)CC4)cc3)c2c1`: the survival is 55% (active).

For `O=C(Nc1ccc(Cl)cc1F)c1cc(S(=O)(=O)NCc2ccc3c(c2)OCO3)ccc1F`, the survival is 77%.

For the compound `CCOC(=O)c1cnc2ccc(C(=O)OC)cc2c1Nc1ccc(OCc2ccccc2Cl)cc1`, the survival is 151%.

For the compound `Cc1ccccc1NC(=O)CSc1nc(-c2cccs2)nc2cc(=O)[nH]n12`, the survival was 93%.

On to `Cc1ccc(OCCSc2nc3ccccc3n2CC(=O)N2CCCCC2)cc1C`, for which the survival is 46% (active).

For the compound `COc1ccc(CCNC(=O)CCCn2c(=O)c3ccccc3n(Cc3c(C)cc(C)cc3C)c2=O)cc1OC`, the survival was 89%.

Consider `CC1=C(C(=O)Nc2ccccc2Cl)C(c2cccs2)n2ncnc2N1` (stereo not given), for which the survival was 101%.

Consider `COc1ccc(CNC(=O)c2ccc3nc(CCc4ccccc4)oc3c2)cc1`, for which the survival is 0% (active).

For `Cc1ccc(Cc2nc3ccccc3nc2SCC(=O)NCCc2ccccc2)cc1`, the survival is 67%.

Consider `Cc1ccc(NC(=O)Cn2nnc(C(=O)NCCc3ccccc3)c2N)cc1`, for which the survival is 87%.

On to `Cc1ccc(C)c(-n2c3nc(=O)[nH]c(=O)c-3cc3c(C)nn(-c4ccccc4)c32)c1`, for which the survival was 92%.

`Cc1ccccc1C(=O)Nc1nnc(S(=O)(=O)N2CCc3ccccc32)s1`: the survival was 95%.

Turning to `Cc1nc(SCCOc2ccccc2F)[nH]c(=O)c1Cc1ccccc1`, the survival is 75%.

`Cc1csc(-c2cc3ccccc3oc2=O)n1`: the survival is 85%.

With `Cc1nc(-n2nc(C)c(CCC(C)C)c2C)sc1C(=O)Nc1cccc(Cl)c1C`, the survival was 56% (active).

With `COC(=O)c1c(NC(=O)CS(=O)(=O)c2ccc(C)cc2)sc2c1CCCC2`, the survival was -4% (active).

As for `Cc1cc(C)cc(-n2c(SCC(=O)Nc3nnc(C)s3)nc3c([nH]c4ccccc43)c2=O)c1`, the survival is 68%.

Regarding `Cc1cccc(OCC(=O)Nc2cccc(C(=O)OCc3cc(=O)n4c(C)csc4n3)c2)c1`, the survival was -5% (active).

Regarding `Cc1cccc(CCNC(=O)c2nn(C)c3c2CSc2ccccc2-3)c1`, the survival was 77%.

`COc1cccc(Nc2sc(C(=O)c3ccc(Cl)cc3)c(N)c2C(=O)NCc2ccc(C)cc2)c1`: the survival was 95%.

For `CCOC(=O)c1cc2ccccc2[nH]c1=O`, the survival was 82%.

Consider `COc1cc(OC)c(NC(=O)Cn2cnc3sc(C)c(S(=O)(=O)N4CCN(C)CC4)c3c2=O)cc1Cl`, for which the survival was 157%.

Regarding `Cc1ccc(NC(=O)Cn2ncn3c(cc4ccccc43)c2=O)cc1C`, the survival was 73%.

Regarding `CC(=O)c1ccc(N2CCN(S(=O)(=O)c3ccc(-c4cc(C(F)(F)F)on4)s3)CC2)cc1`, the survival is 96%.

In the case of `COc1ccc2c(c1)cc1c(=O)n(CC(=O)NCCCOC(C)C)nc(C)n12`, the survival is 80%.

In the case of `CN(C)c1ccc(-c2nnc(SCC3CCCO3)n2C)cc1` (stereo not given), the survival is 82%.

On to `Cc1ccc(S(=O)(=O)c2cnc(SC(C)C(=O)Nc3ccccc3)[nH]c2=O)cc1` (stereo not given), for which the survival was 71%.

Turning to `Cc1ccc(C2C=C(c3ccc(Cl)cc3)Nc3nc(NC(=O)c4ccco4)nn32)cc1` (stereo not given), the survival was 67%.

With `CCN1CCOC(=O)C1CC(=O)Nc1ccc(C(C)=O)cc1` (stereo not given), the survival was 59%.

For `Cc1coc2c(C)c3oc(=O)c(CC(=O)N4CCCCC4)c(C)c3cc12`, the survival was 79%.

On to `O=C(Cc1ccc(F)cc1)N1CCC(c2nc3c(nnn3Cc3ccc(F)cc3)c(=O)[nH]2)CC1`, for which the survival is 66%.

On to `Cc1ccc(NC(=O)C(=O)NCc2ccco2)cc1`, for which the survival was 58%.

As to `COc1cccc(NC(=O)CSc2ncc3c(n2)-c2ccc(Cl)cc2N(C)S3(=O)=O)c1`, the survival is 37% (active).

For the compound `O=C(Nc1ccc2nn(-c3ccc(Cl)cc3)nc2c1)c1cc2ccccc2o1`, the survival is 65%.

Consider `COc1cc2ccccc2cc1C(=O)Nc1cccc(-c2nc3cc(C)c(C)cc3o2)c1C`, for which the survival was 45% (active).

For `CC(=O)Oc1ccc(C(=O)NC2CCSC2=O)cc1` (stereo not given), the survival is 72%.

`CCCCOC(=O)c1ccc(NC(=O)/C(C#N)=C/c2ccc(C)o2)cc1`: the survival is 49% (active).

In the case of `CCCC1CC(C)(c2csc(NCC)n2)OC1=O` (stereo not given), the survival is 71% (active).

Take `CCOC(=O)c1c(S(=O)(=O)NCC(=O)Nc2cccc(CC)c2)c(C)n(C)c1C`: the survival was 84%.

Regarding `CC1CCN(S(=O)(=O)c2ccc3c(c2)CCN3C(=O)Nc2ccccc2Br)CC1`, the survival was 76%.

Consider `CCOC(=O)CSc1nc2c(sc3ccccc32)c(=O)n1CCc1ccccc1`, for which the survival was 60%.

On to `COC(=O)C1=C(C)NC(=O)CC1c1ccccc1` (stereo not given), for which the survival was 105%.

For `COc1ccc(N2CC(NC(=O)c3c(F)cccc3Cl)CC2=O)cc1OC` (stereo not given), the survival was 95%.

As for `COc1ccc(C2C=C(c3cccc(OC)c3)Nc3c(C(=O)Nc4ccccc4)cnn32)cc1` (stereo not given), the survival is 52%.

Consider `O=C(OCc1ccccc1)Sc1nnc(-c2ccccc2Cl)o1`, for which the survival was 90%.

As to `O=C(NCc1ccc(F)cc1)c1ccc2oc(=O)n(Cc3ccccc3)c2c1`, the survival is -2% (active).

For `CCNC(=O)C1CCCN(c2ncnc3onc(C)c23)C1` (stereo not given), the survival was 101%.

With `CN(C)c1ccc(C(CC(=O)O)NC(=O)c2ccc(Cl)cc2)cc1` (stereo not given), the survival is 104%.

As to `COCCN1Cc2cccc(C(=O)Nc3ccc(C(=O)OC)cc3)c2C1=O`, the survival was 82%.

Regarding `NC(=O)c1nc(-c2ccc(F)c(F)c2)nc2c1[nH]c(=O)n2-c1cccc(Cl)c1`, the survival is 86%.

For `CCCCSCCCNC(=O)c1cn(CC)c2ccc(S(=O)(=O)N(C)C3CCCCC3)cc2c1=O`, the survival was 24% (active).

Take `CCn1c2ccccc2c2cc(NC(=O)COc3ccc(C)c(C)c3)ccc21`: the survival was 119%.

Regarding `CCOc1ccccc1NC(=O)CSc1nnc(CC)c(CC)n1`, the survival was 73%.

On to `Cc1ccccc1CNC(=O)c1ccc(CSc2nc3cccnc3n2Cc2ccccc2)cc1`, for which the survival is 55%.

Turning to `CCOC(=O)c1cc(-c2ccccc2)n(CCC(=O)Nc2ccc(OC)c(Cl)c2)c1C`, the survival is 92%.

`O=C(O)c1cc(NC2(c3ccccc3)C(=O)c3ccccc3C2=O)ccc1Cl`: the survival was 87%.

For `Cc1cccc(NC(=O)N2CCN(C(=O)c3nsc4ccccc34)CC2)c1C`, the survival was 88%.

In the case of `Cc1cc2c(cc1S(=O)(=O)N(C)CC(=O)Nc1ccc(C#N)cc1)OCC(=O)N2`, the survival is 76%.

With `CCC(CC)C(=O)Nc1ccccc1C(=O)OCc1cc(=O)n2nc(C3CCCCC3)sc2n1`, the survival is 92%.

For the compound `O=C(Nc1ccc(Cl)cc1Cl)c1cc(S(=O)(=O)NCc2ccc3c(c2)OCO3)ccc1F`, the survival is 94%.

Take `CCc1c(C)sc2c1CCN(Cc1ccccc1F)C2c1ccccc1` (stereo not given): the survival is 102%.

As for `O=C(c1ccc(CS(=O)c2ccccc2Cl)o1)N1CCN(c2cccc(C(F)(F)F)c2)CC1` (stereo not given), the survival was 60%.

As to `Cc1cc(C)cc(N2C(=O)CC(c3ccc(C(F)(F)F)cc3)C3=C2COC3=O)c1` (stereo not given), the survival is 72%.
